Data on nine compounds can be found in PubChem BioAssay (NCI).

Test in all cases: NCI-60 one-dose screen, 48 h (100 = growth as untreated, 0 = no growth, -100 = all killed)
Settings in all cases: 10 µM

The subject of assay [1] is SR leukemia.
For assay [2], the system named is OVCAR-8 ovarian.
Assay [3] relates to OVCAR-5 ovarian.
Assay [4] has as its system OVCAR-4 ovarian.
For assay [5], the system named is SK-OV-3 ovarian.
The subject of assay [6] is IGROV1 ovarian.
For assay [7], the system named is OVCAR-3 ovarian.
Assay [8] relates to NCI/ADR-RES ovarian.
The subject of assay [9] is T-47D breast.
Assay [10] deals with BT-549 breast.
The test system of assay [11] is MDA-MB-435 melanoma.
The test system of assay [12] is SW-620 colon.
In assay [13] the test system is MCF7 breast.
Assay [14] relates to HCT-116 colon.
Assay [15] has as its system HCC-2998 colon.
For assay [16], the system named is KM12 colon.
Assay [17] has as its system RPMI-8226 leukemia.
Assay [18] deals with HS 578T breast.

About 83,000 compounds went through this panel and 20% of them were active in at least one assay; those are over-represented in the sample as a whole.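 Values shown are percent growth following 48 h exposure of cells in 96-well plates to a single concentration of compound; below 10 was considered active.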 Values without a mark were called inactive. Activity calls are given as the source filed them.

On to `C=CCn1ccc(=O)nc1SC`, for which the growth in [1] is 112%; in assay [2] it was 100%; in [3], 109%; in assay [4], 106%; in assay [5], 105%; in [6] it was 120%. The growth in [7] was 113%; in assay [8], 104%; in assay [9], 97.2%; in assay [10], 105%; in [11] it was 108%; in assay [12], 103%. The growth in assay [13] is 100%; in [14], 112%; in assay [15], 103%; in assay [16] it was 104%.
For the compound `CC1(C)Cc2c(cn(Cc3ccccc3)c2-c2ccccc2)-c2oncc21`, the growth in [17] was 74.8%; in assay [2] it was 101%; in assay [3], 111%; in [4], 98.5%; in assay [5], 96.4%; in [6] it was 121%. Besides, the growth in [7] was 110%; in [8], 92.5%; in assay [9], 75.7%; in assay [10], 108%; in assay [11], 92.8%; in assay [12], 95.7%. Besides, the growth in assay [13] is 105%; in [14] it was 88.2%; in [16], 105%.
Consider `C[C@]12CC[C@H]3[C@@H](CCC4=CC(=O)CC[C@@]43C)[C@@H]1CC[C@@H]2c1csc(N)n1`, for which the growth was 19.1% in [17]; 46.5% in assay [2]; 99.8% in [3]; 23.1% in assay [4]; 89.1% in assay [5]; 87.3% in assay [6]. Moreover, the growth was 63% in [7]; 104% in assay [18]; 32.1% in [8]; 24.8% in assay [9]; 34.2% in assay [10]; 55.5% in assay [11]. Besides, the growth in [12] was 56.9%; in assay [13], 26%; in [14], 32.7%; in [15] it was 45.8%; in [16], 50.8%.
As for `O=C(Cn1ccc(=O)[nH]c1=O)c1ccc([N+](=O)[O-])o1`, the growth was 65.5% in assay [17]; 103% in [2]; 114% in [3]; 97.9% in [4]; 112% in [5]; 123% in assay [6]. Also, the growth in assay [7] was 96.9%; in [18], 116%; in assay [8] it was 107%; in assay [9], 80.4%; in [10], 99.4%; in [11] it was 97.1%. In addition, the growth in assay [12] is 102%; in [13] it was 38.2%; in assay [14], 88.7%; in assay [15], 111%; in assay [16], 83.9%.
In the case of `N=C(N)c1ccc(-c2ccc(-c3ccccc3)s2)cc1F`, the growth in assay [17] is -60.2% (active); in [2] it was -32.9% (active); in [3], -96.8% (active); in assay [4] it was -57.2% (active); in assay [5], -92.4% (active); in assay [6], -51.2% (active). The growth in assay [7] was -94.6% (active); in assay [18], -41.6% (active); in assay [8], -50.8% (active); in assay [9], -65.6% (active); in [10], -96.8% (active); in [11], -84.2% (active). Besides, the growth in assay [12] was -85.4% (active); in [13] it was -71.7% (active); in assay [14], -91.8% (active); in assay [15], -79.1% (active); in assay [16], -86.1% (active).
Turning to `COc1ccc(-c2nnc(SCC(=O)c3ccccc3)o2)cc1`, the growth was 89% in assay [17]; 109% in assay [2]; 100% in [3]; 108% in assay [4]; 102% in assay [5]; 105% in [7]. The growth in assay [18] was 103%; in assay [8], 91.9%; in assay [9], 86.3%; in assay [10] it was 74.9%; in [11] it was 101%; in assay [12] it was 102%. The growth was 104% in assay [13], 78.9% in assay [14], 86.1% in assay [15] and 98.3% in [16].
For the compound `COc1ccccc1CNCCCN1C(=O)c2ccc3c4c(ccc(c24)C1=O)C(=O)N(CCCNCCNCCCN)C3=O`, the growth in [2] is 12.4%; in assay [3] it was 65.9%; in assay [4] it was -94.8% (active); in [5], 52.8%; in [6] it was 13.4%; in assay [7] it was -14% (active). Besides, the growth in assay [18] was 54.6%; in assay [8] it was 96.7%; in assay [9] it was 17.9%; in assay [10], 69.4%; in assay [12], 8.12% (active); in assay [13] it was -39.1% (active). The growth was 1.05% (active) in [14], 14.7% in assay [15] and 15.4% in [16].
On to `Cc1cc(Nc2cccc(F)c2)nc(NCc2ccccc2)n1`, for which the growth is -3.16% (active) in [17]; 19.2% in assay [2]; 60.9% in assay [3]; 15.9% in assay [4]; 80.6% in [5]; 27.1% in assay [6]. Also, the growth in [7] was 0.169% (active); in assay [18], 68.4%; in assay [8], 11%; in [9] it was 15.6%; in assay [10], 82%; in assay [11], 23.2%. In addition, the growth in assay [12] is 22.7%; in [13], 15.1%; in [14], 15.8%; in assay [15], 26.9%; in [16], 14.1%.
Turning to `COc1ccc(Cn2cc3c(c2-c2cc(OC)c(OC)c(OC)c2)CCc2cnoc2-3)cc1N`, the growth in assay [17] is 25.7%; in assay [2], 28%; in assay [3], 52.4%; in assay [4] it was 37.6%; in assay [5], 2.09% (active); in assay [6], 7.25% (active). Besides, the growth in assay [7] is 1.74% (active); in [18], 10.4%; in [8], 6.71% (active); in assay [9] it was 43.4%; in assay [10] it was 26.3%; in assay [11], -37% (active). The growth in assay [12] was 20.4%; in assay [13], 16%; in assay [14] it was 0.095% (active); in assay [15] it was -9.27% (active); in [16] it was 1.77% (active).
